Experimental data published in PubChem BioAssay (NCI).
Compounds without any hit were thinned out: in the full panel of roughly 79,000, 15% have a hit. Values without a mark were called inactive. Active and inactive are the calls of the source. Cut-off read from the data, not from the text of the source: active = growth inhibition above about 70%; inactive = the rest.

assay: NCI Yeast Anticancer Drug Screen. Data for the cln2 rad14 strain (AID 165);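 note: 0% = growth equal to vehicle treated cultures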; settings: S. cerevisiae cln2 rad14 strain, at 5.0 µM (retest, dose inferred, filed as 0.5), stronger effect = higher value
Procedure, shortened: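 Growth inhibition, relative to vehicle-treated controls, is the read-out. The test organism is a yeast strain with defined genetic alterations, cln2 rad14.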

Row | SMILES | growth inhibition
1 | COC(=O)C1C(c2ccccc2)=N[C@@H](c2ccccc2)[C@H]1C(=O)OC (stereo partly specified) | 6%
2 | CCCCCCCCCC(C)CC(=O)NCCCN(C)CCCCN(C)C (stereo unspecified) (tested in a mixture with another compound) | 28%
3 | Cc1ccc(N=C2SC(=S)N(CCC[N+](C)(C)C)C2=Nc2ccc(C)cc2)cc1 | 12%
4 | N#CSc1ccc(O)c2ccccc12 | 45%
5 | CCCCCC1OC(CCCCC)OC(CCCCC)O1 (stereo unspecified) | 4%
6 | ClC1(c2ccccc2)c2ccccc2-c2ccccc21 | -1%
7 | CCN(CC)c1ccc(NC(CC(O)c2ccccc2)c2ccccc2)cc1 (stereo unspecified) | -5%
8 | CCCCCCC[n+]1ccc(C(=O)c2ccccc2)cc1 | 99% (active)
9 | O=c1[nH][nH]c(=O)c2c1nc(SCc1ccccc1)n2Cc1ccccc1 | -3%
10 | CCOC(=O)C(NNc1ccccc1)C(c1ccccc1)[P+](c1ccccc1)(c1ccccc1)c1ccccc1 (stereo unspecified) | 59%
11 | CC(C)/C=C1\CCC(CN2CCOCC2)C1=O (stereo unspecified) | 23%
12 | CCc1cc2nc3c(=O)[nH]c(=O)nc-3n(CCN(CCO)CCO)c2cc1CC | 2%
13 | c1ccc2c(c1)OCC(CN1CCN(CC3COc4ccccc4O3)CC1)O2 (stereo unspecified) | 52%
14 | CNC(C)C(=O)c1ccc2ccc3ccccc3c2c1 (stereo unspecified) | 0%
15 | O=[N+]([O-])c1ccc(N=C(Cl)C(Cl)(c2ccccc2)c2ccccc2)cc1 | 9%
16 | O=[N+]([O-])c1ccc2c(c1)Cc1cc(Cl)ccc1-2 | -5%
